From PubChem BioAssay
TRHR PAM: allosteric enhancers of human TRH receptor. P34981. TRHR cells, fluo-8 calcium fluorescence, EC20 TRH enhancement. enhancement, % at 2 µM. 360,000 tested, 0.66% active. AID 493056; in the data active means enhancement above about 30%
Target sequence (P34981 whole entry, looked up): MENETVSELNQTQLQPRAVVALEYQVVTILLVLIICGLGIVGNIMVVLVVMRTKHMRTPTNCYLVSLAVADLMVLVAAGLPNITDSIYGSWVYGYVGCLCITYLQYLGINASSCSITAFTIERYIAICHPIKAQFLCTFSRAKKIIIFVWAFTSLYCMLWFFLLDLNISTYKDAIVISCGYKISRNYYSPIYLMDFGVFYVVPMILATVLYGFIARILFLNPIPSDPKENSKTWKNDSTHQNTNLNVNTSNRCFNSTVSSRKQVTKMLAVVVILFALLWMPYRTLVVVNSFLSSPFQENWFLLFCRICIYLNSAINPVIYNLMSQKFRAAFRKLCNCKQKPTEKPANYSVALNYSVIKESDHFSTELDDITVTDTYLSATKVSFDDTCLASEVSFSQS
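TRHR-expressing cells loaded with fluo-8 calcium dye were read kinetically (ex 480/em 530) during compound addition, then stimulated with an EC20 of TRH (10 nM final). Enhancement of the Gq-mediated intracellular calcium response was scored.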
TRHR ag: TRH receptor (human) agonism. activation, % at 2 µM. P34981. 360,000 tested, 0.18% active. TRHR cells, calcium flux fluo-8, FDSS agonist mode
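Agonist-mode FDSS calcium read (Ex 480/Em 530, 1 s cycles) in 1536-well TRHR cells with fluo-8 dye, after 10-cycle baseline and 23 nL compound addition; TRH at EC20 (10 nM final) added afterwards for the enhancer phase.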
D1 PAM: enhances dopamine response at the human D1 receptor; AID 504651; potentiation, % at 10 µM; HEK293 TREx D1 cells, calcium flux, dopamine EC20 potentiation; 360,000 tested, 0.036% active; in the data active means potentiation above about 30%
D1 agonist: activates the human D1 dopamine receptor. AID 504660. HEK293 T-REx D1 cells, calcium flux, agonist mode. 360,000 tested, 1% active. activation, % at 2 µM
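Agonism was scored from calcium flux recorded over 180 s (1 read/s) after pintool compound addition, following a 10-cycle baseline. Cells were inducible force-coupled HEK293 TREx D1, plated overnight at 30 C and loaded with no-wash calcium dye.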
D1 antag: human D1 dopamine receptor antagonism; P21728; HEK293 TREx D1 cells, calcium flux, dopamine EC80; hits give low values; activity change, negative = inhibition, % at 10 µM; 360,000 tested, 3.2% active; AID 504652; in the data active means activity change below about -30%
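Using tetracycline-induced force-coupled D1 Hek293 cells and a calcium dye, signals were followed for 180 s after compound, then for 180 s after EC80 dopamine, to detect inhibitors.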
Numbers stand for hits; ! = not confirmed by another sample. An excerpt weighted towards active compounds, which were near 4.7% of everything screened. Unless noted, no stated cut-off is given here; in the data, active means activation above about 30%; inactive means the rest.

Results for Cc1ccccc1C(=O)N1CCN(c2ccc(NC(=O)c3ccc4c(c3)OCCO4)cc2)CC1 ?
TRHR PAM: inactive; TRHR ag: inactive; D1 PAM: inactive; D1 agonist: inactive; D1 antag: inactive

What do the screens show for `COc1cc(OC)c(N(C)C(=O)c2cc3c(s2)-c2ccccc2OC3)cc1Cl`?
TRHR PAM: inactive; TRHR ag: inactive; D1 PAM: inactive; D1 agonist: inactive; D1 antag: inactive

Results for O=C(COc1ccc(Br)cc1)N1CCN(c2ncccn2)CC1 ?
TRHR PAM: inactive; TRHR ag: inactive; D1 PAM: inactive; D1 agonist: inactive; D1 antag: inactive

How did Cc1noc(-c2ccc(C(F)(F)F)cc2)c1NC(=O)Nc1ccc(Cl)cc1 do in these assays?
TRHR PAM: inactive; TRHR ag: inactive; D1 PAM: inactive; D1 agonist: inactive; D1 antag: -42

Results for Cn1cnnc1SCC(=O)c1c(N)n(Cc2ccccc2)c(=O)n(C)c1=O ?
TRHR PAM: inactive; TRHR ag: inactive; D1 PAM: inactive; D1 agonist: inactive; D1 antag: -60

How did Cn1c(=O)[nH]c(=O)c2c1nc(Br)n2Cc1ccccc1Cl do in these assays?
TRHR PAM: inactive; TRHR ag: inactive; D1 PAM: inactive; D1 agonist: inactive; D1 antag: inactive

Results for COc1ccc(C(=O)NCc2ccc3c(c2)CCN3C(=O)c2ccccc2)cc1 ?
TRHR PAM: inactive; TRHR ag: inactive; D1 PAM: inactive; D1 agonist: inactive; D1 antag: inactive

What do the screens show for `CN(Cc1ccccc1)C(=O)c1ccc2c(c1)N(Cc1ccccc1Cl)C(=O)c1ccccc1S2`?
TRHR PAM: inactive; TRHR ag: inactive; D1 PAM: inactive; D1 agonist: inactive; D1 antag: inactive

What do the screens show for `CN(C)CCNc1oc(COc2ccc(-c3ccccc3)cc2)nc1C#N`?
TRHR PAM: inactive; TRHR ag: inactive; D1 PAM: inactive; D1 agonist: 40; D1 antag: inactive

How did O=C1c2ccccc2NC(c2ccc(O)cc2)N1c1ccccc1 (stereo not given) do in these assays?
TRHR PAM: inactive; TRHR ag: inactive; D1 PAM: inactive; D1 agonist: inactive; D1 antag: -75

Results for O=C(COc1ccc(Cl)cc1Cl)Nc1nnc(C2=COCCO2)o1 ?
TRHR PAM: inactive; TRHR ag: inactive; D1 PAM: inactive; D1 agonist: inactive; D1 antag: -69

Results for Cc1ncsc1CCC(=O)N1CCCC(Nc2ccc(C(C)C)cc2)C1 (stereo not given) ?
TRHR PAM: inactive; TRHR ag: inactive; D1 PAM: inactive; D1 agonist: inactive; D1 antag: inactive

What do the screens show for `COc1cc(OC)c(NC(=O)c2c(N3CCCC3=O)c3cc(C)ccc3n2C)cc1Cl`?
TRHR PAM: inactive; TRHR ag: inactive; D1 PAM: inactive; D1 agonist: inactive; D1 antag: -87.6

Results for CC(=O)N(Nc1ccccc1)c1ccccc1 ?
TRHR PAM: inactive; TRHR ag: inactive; D1 PAM: inactive; D1 agonist: inactive; D1 antag: -52

Results for O=S(=O)(O)c1nnc2sc3ccccc3n12 ?
TRHR PAM: inactive; TRHR ag: inactive; D1 PAM: inactive; D1 agonist: inactive; D1 antag: -36

How did CC(C)c1ccc(CN(C)C(=O)c2ccc(S(=O)(=O)NCc3ccco3)cc2)cc1 do in these assays?
TRHR PAM: inactive; TRHR ag: inactive; D1 PAM: inactive; D1 agonist: inactive; D1 antag: -30

How did COc1cc(OC)c2ccc(=O)oc2c1C(CCN1CCN(c2ccccc2)CC1)c1ccc(N(C)C)cc1 (stereo not given) do in these assays?
TRHR PAM: inactive; TRHR ag: inactive; D1 PAM: inactive; D1 agonist: inactive; D1 antag: -74

What do the screens show for `COc1ccc(C2C(C(=O)N3CCN(c4ccccc4)CC3)c3ccccc3C(=O)N2C)cc1` (stereo not given)?
TRHR PAM: inactive; TRHR ag: inactive; D1 PAM: inactive; D1 agonist: inactive; D1 antag: -41

How did CC(/C=N/NC(=O)c1n[nH]c2c1CCC2)=C\c1ccccc1 do in these assays?
TRHR PAM: inactive; TRHR ag: inactive; D1 PAM: inactive; D1 agonist: inactive; D1 antag: -78.9

What do the screens show for `O=C(O)COc1ccccc1/C=N/NC(=O)Cc1ccccc1`?
TRHR PAM: inactive; TRHR ag: inactive; D1 PAM: inactive; D1 agonist: inactive; D1 antag: inactive

How did O=C(Nc1nnc(S(=O)(=O)N2CCCC2)s1)c1ccccc1Cl do in these assays?
TRHR PAM: inactive; TRHR ag: inactive; D1 PAM: inactive; D1 agonist: inactive; D1 antag: inactive

How did Cc1nnc(SCC(=O)Nc2sc3c(c2C(N)=O)CCC(C)C3)[nH]c1=O (stereo not given) do in these assays?
TRHR PAM: inactive; TRHR ag: inactive; D1 PAM: inactive; D1 agonist: inactive; D1 antag: -47

How did CC1CCN(CC(O)COc2cccc(F)c2)CC1 (stereo not given) do in these assays?
TRHR PAM: inactive; TRHR ag: inactive; D1 agonist: inactive; D1 antag: inactive

How did CC(C)(C)c1ccc(C(=O)Nc2ccc(CN3CCS(=O)(=O)CC3)cc2)cc1 do in these assays?
TRHR PAM: inactive; TRHR ag: inactive; D1 PAM: inactive; D1 agonist: inactive; D1 antag: inactive

How did CCOC(=O)N1CCN(Cc2nc(-c3ccccc3)no2)CC1 do in these assays?
TRHR PAM: inactive; TRHR ag: inactive; D1 PAM: inactive; D1 agonist: inactive; D1 antag: inactive

What do the screens show for `O=[N+]([O-])/C(=C\Nc1ccc(F)cc1F)S(=O)(=O)c1ccccc1`?
TRHR PAM: inactive; TRHR ag: inactive; D1 PAM: inactive; D1 agonist: inactive; D1 antag: inactive

Results for O=C(O)COc1ccccc1/C=N/NC(=O)CSc1nnc(SCc2ccc(Cl)cc2)s1 ?
TRHR PAM: inactive; TRHR ag: inactive; D1 PAM: inactive; D1 agonist: inactive; D1 antag: inactive

What do the screens show for `Cc1ccc(CCNC(=O)NCc2noc3ccc(C)cc23)cc1`?
TRHR PAM: inactive; TRHR ag: inactive; D1 PAM: inactive; D1 agonist: inactive; D1 antag: inactive

Results for CC1CCN(CC(=O)Nc2ccc(S(=O)(=O)N3CCCC(C)C3)cc2)CC1 (stereo not given) ?
TRHR PAM: inactive; TRHR ag: inactive; D1 PAM: inactive; D1 agonist: inactive; D1 antag: -32

How did NC(=O)CC(c1ccccc1)c1ccc2c(c1)OCO2 (stereo not given) do in these assays?
TRHR PAM: 33.1; TRHR ag: inactive; D1 PAM: inactive; D1 agonist: inactive; D1 antag: inactive

How did Cc1cc(Cl)ccc1OC(C)c1nnc(N)s1 (stereo not given) do in these assays?
TRHR PAM: inactive; TRHR ag: inactive; D1 PAM: inactive; D1 agonist: inactive; D1 antag: -49

What do the screens show for `Nc1[nH]nc2c1NN(c1ccc(Cl)cc1Cl)N2`?
TRHR PAM: inactive; TRHR ag: inactive; D1 PAM: inactive; D1 agonist: inactive; D1 antag: -38

How did O=C1CCCC(=O)N1c1ccc(N2CCN(c3ccc([N+](=O)[O-])cc3)CC2)c([N+](=O)[O-])c1 do in these assays?
TRHR PAM: inactive; TRHR ag: inactive; D1 PAM: inactive; D1 agonist: inactive; D1 antag: inactive

Results for O=C(NCCN1C(=O)S/C(=C\c2ccc(Cl)c([N+](=O)[O-])c2)C1=O)C1=COCCO1 ?
TRHR PAM: inactive; TRHR ag: inactive; D1 PAM: inactive; D1 agonist: inactive; D1 antag: -57
